Screening data: PubChem BioAssay, The Scripps Research Institute Molecular Screening Center
hcDAF-12 act = activates DAF-12 receptor from parasite H. contortus. hit rate 1.4% among 370,000. HEK293 hcDAF-12 lit1-tk-luc reporter, luminescence; 0% DMSO, 100% Δ7-dafachronic acid. AID 652067. activation, % at 6.8 µM;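 active = activation above the mean of all tested compounds plus 3 SD, cut at about 5.5% in these data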
hgDAF12 agonist = agonists of H. glycines DAF-12 nuclear receptor | activation, % at 6.8 µM | HEK293 GAL4-hgDAF12 UAS-luciferase reporter, agonist luminescence; normalized to butyrate control | hit rate 1.8% among 370,000;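 active = activation above a cutoff set at the mean of all screened compounds plus 3 SD, cut at about 10% in these data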
DAX1 inh-1 = blocks DAX1 repression of SF-1 activated StAR promoter; HEK293T StAR-luciferase reporter, SF-1/DAX-1 repression relief; inhibition, % at 6.8 µM; hit rate 1.1% among 370,000;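 active = inhibition above the mean over all tested compounds plus 3 SD, cut at about 3.6% in these data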;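 also: higher inhibition means more luminescence from relief of DAX-1 repression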
DAX1 inh-2 = NR0B1 (DAX1) inhibition; P51843; HEK293 Gal4-DAX1 luciferase reporter, luminescence; inhibition, % at 6.75 µM; hit rate 0.99% among 340,000; AID 504766;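 active = inhibition above the mean over all tested compounds plus 3 SD, cut at about 4.2% in these data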;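 also: inhibition shows as a rise in luminescence from relieved DAX1 repression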
Target sequence (P51843 207-470 limits assumed): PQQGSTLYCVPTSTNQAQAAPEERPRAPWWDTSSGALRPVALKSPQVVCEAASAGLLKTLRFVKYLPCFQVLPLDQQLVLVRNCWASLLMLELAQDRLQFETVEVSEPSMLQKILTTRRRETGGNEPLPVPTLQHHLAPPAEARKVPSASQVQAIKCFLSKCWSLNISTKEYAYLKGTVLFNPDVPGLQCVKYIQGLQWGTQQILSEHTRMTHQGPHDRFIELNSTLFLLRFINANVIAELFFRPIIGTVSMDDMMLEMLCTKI
FXN GAA850 act = activators of GAA850 frataxin (FXN) promoter; HEK293 lucGAA850 FXN promoter luciferase reporter, 24 h; percent of 10 µM SAHA response; activation, % at 6 µM; hit rate 0.56% among 360,000; AID 540364;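 active = activation above the average of all compounds screened plus 3 SD, cutoff fixed separately per campaign, cut at about 7.5% in these data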
ssDAF12 agonist = activates DAF-12 receptor from parasite S. stercoralis. HEK293 ssDAF-12/GRIP1 lit1-tk-luc reporter, luminescence; % of 3 µM dafachronic acid response. AID 652126. activation, % at 6.8 µM. hit rate 1% among 370,000;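 active = activation above the mean over all tested compounds plus 3 SD, cut at about 0.9% in these data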
DAX1 inh confirm = NR0B1 (human) inhibition, confirmation. shares compounds with DAX1 inh-1. HEK293T StAR-promoter luciferase reporter, SF-1/DAX-1 repression. inhibition, % at 6.8 µM. hit rate 87% among 2,400;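 active = inhibition above the average of every tested compound plus 3 SD, cut at about 3.8% in these data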;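 also: active compounds raise luminescence by relieving repression of the StAR reporter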
SF1 mutant ctr = nonselective inhibitor or artifact in SF-1 mutant DAX1 counter-screen | shares compounds with DAX1 inh-1 | HEK293 StAR-luciferase, SF-1 AF2 mutant, luminescence | inhibition, % at 6.8 µM | hit rate 78% among 2,400 | AID 652136;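 active = inhibition above the mean of all tested compounds plus 3 SD, cut at about 3% in these data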
LXRb hcDAF ctr = activates human LXR-beta, counter-screen for hcDAF-12 agonists | shares compounds with hcDAF-12 act | HEK293 Gal4-LXR tk-luc reporter, luminescence, 24 h; normalized: DMSO 0%, positive control 100% | activation, % at 6.8 µM | 3,400 tested, under 10 active | AID 743027;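 active = mean percent activation of the reporter above a cutoff set as the average over tested compounds plus their standard deviation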
Target sequence (P55055 whole entry, looked up, the tested form may be a part): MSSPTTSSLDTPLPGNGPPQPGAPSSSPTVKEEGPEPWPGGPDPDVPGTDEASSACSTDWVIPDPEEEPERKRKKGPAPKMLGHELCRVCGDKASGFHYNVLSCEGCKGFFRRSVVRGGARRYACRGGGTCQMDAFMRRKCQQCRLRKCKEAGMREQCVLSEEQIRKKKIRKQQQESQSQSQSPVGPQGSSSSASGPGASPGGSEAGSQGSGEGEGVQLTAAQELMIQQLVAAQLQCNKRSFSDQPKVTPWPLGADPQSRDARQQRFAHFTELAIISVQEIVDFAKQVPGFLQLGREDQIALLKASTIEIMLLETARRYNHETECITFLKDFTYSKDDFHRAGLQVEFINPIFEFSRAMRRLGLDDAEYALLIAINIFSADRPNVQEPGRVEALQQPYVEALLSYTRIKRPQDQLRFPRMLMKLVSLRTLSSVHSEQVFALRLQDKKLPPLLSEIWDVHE
hcDAF12 ag = hcDAF-12 agonism, confirmation assay. hit rate 61% among 3,400. activation, % at 6.8 µM. HEK293 hcDAF-12 lit1-tk-luc reporter, luminescence; % of Δ7-dafachronic acid response. AID 743032. shares compounds with hcDAF-12 act;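 active = mean activation across triplicate tests above the threshold derived from the earlier primary screen, cut at about 5.5% in these data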
hgDAF12 conf = confirmation of H. glycines DAF-12 agonists; activation, % at 6.8 µM; hit rate 80% among 3,300; HEK293 GAL4-hgDAF12 luciferase reporter, agonist mode; percent of butyrate response; AID 743050; shares compounds with hgDAF12 agonist;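 active = mean activation over triplicate wells above the hit cutoff derived from the earlier primary screen, cut at about 11% in these data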
LXR ag 2 = activates human LXR-beta, counter-screen for DAF-12 agonists | shares compounds with hgDAF12 agonist | HEK293 Gal4-LXR luciferase reporter, 24 h | activation, % at 6.8 µM | 3,300 tested, under 10 active | AID 743051;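 active = mean activation of the triplicate above a set limit carried over from the primary screen, none filed active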
A number is an active result; - = inactive; . = no result given. The list is not random: actives were taken first. Their share in the collection is about 4.5%.

SMILES	hcDAF-12 act	hgDAF12 agonist	DAX1 inh-1	DAX1 inh-2	FXN GAA850 act	ssDAF12 agonist	DAX1 inh confirm	SF1 mutant ctr	LXRb hcDAF ctr	hcDAF12 ag	hgDAF12 conf	LXR ag 2
O=C(N/N=C1/CC2C=CCC12)c1cccs1 (stereo not given)	-	15	8.3	-	-	1.1	-	-	.	.	-	-
COc1ccccc1N=c1sc2ccccc2n1C	-	-	-	-	-	-	.	.	.	.	.	.
CC1=CC(c2ccccc2)=Nc2ccc(C)cc2N1	13	19	5.9	-	-	3.5	15	8.7	-	9.6	19	-
CCCCNC(=O)c1ccc(CS(=O)(=O)c2cccc(C(F)(F)F)c2)o1	-	-	-	-	-	-	.	.	.	.	.	.
O=C(Nc1ccc(Cl)cc1Cl)c1ccc2c(c1)OCCO2	7.5	14	8.7	-	-	-	17	6.7	-	6.3	17	-
C#CCNC(=O)C[C@@H]1C(=O)N(CC=C)C2=CCCCC[C@]21C(=O)OC	-	-	-	.	.	-	.	.	.	.	.	.
COc1ccc(-c2cc3nc(C)cc(N)n3n2)cc1	14.9	19.5	5.4	-	-	2.4	18.4	8.9	-	12.8	19.2	-
CN(C)c1ccc(-c2csc(C(O)c3ccccc3)n2)cc1 (stereo not given)	-	14.3	6.4	.	-	-	9.5	8.6	.	.	19.0	-
CC1CCN(C(=O)c2ccc(N3C(=O)c4ccccc4C3=O)cc2)CC1	-	-	-	-	-	-	.	.	.	.	.	.
O=C(Nc1ccc2c(c1)OCO2)c1cnc(Cl)c(Cl)c1	6.3	21	5.6	-	-	1.8	8.1	6.5	.	.	16	-
O=C(/C=C/c1ccc(Br)cc1)c1ccco1	-	-	-	-	-	-	.	.	.	.	.	.
COc1ccc(Nc2nc(C)c(C(C)=O)s2)cc1	-	16.9	4.9	.	.	-	5.1	4.6	.	.	-	-
O=C(Nc1ccc2ccccc2c1)c1ccccc1Cl	9.3	14	13	-	-	2.3	17	9.2	-	7.7	22	-
CC(=O)c1ccc(N=Nc2ccc(C)cc2)cc1	6.4	15.1	6.6	-	-	-	9.5	-	.	.	-	-
CCOC(=O)c1c(C)[nH]c(C(=O)OCC(=O)c2ccccc2)c1C	7.4	14	13	-	-	-	9.8	4.9	-	-	17	-
O=C1NC[C@H](CCCCN2C[C@H](Cc3ccc(O)cc3)N(CCC3CCCCC3)C(=O)C2=O)N(CCC2CCCCC2)C1=O	-	-	-	.	.	-	.	.	.	.	.	.
Cc1cc(N)n2ncc(-c3ccc(F)cc3)c2n1	-	-	-	-	-	-	.	.	.	.	.	.
Cc1ccc(-c2cc(-c3nnc(SCc4cccc5ccccc45)n3N)[nH]n2)cc1	-	-	-	.	.	-	.	.	.	.	.	.
CN1CCN(c2ccc(NC(=O)c3ccc([N+](=O)[O-])o3)cc2Cl)CC1	-	-	-	-	-	-	.	.	.	.	.	.
CC1CCc2nc(NC(=O)C3CC3)sc2C1 (stereo not given)	-	-	-	-	-	-	.	.	.	.	.	.
CC1CCc2c(sc(NC(=O)C3=COCCO3)c2C(N)=O)C1 (stereo not given)	8.7	15	5.7	-	-	1.4	12	6.5	-	-	19	-
C/C(=N\NC(=O)c1ccncc1)c1ccc(NC(=O)c2ccc(Cl)cc2)cc1	-	17	7.5	-	-	-	-	2.9	.	.	-	-
CC(C)(C)c1ccc(C(=O)NNC(=O)CCc2ccccc2)cc1	-	-	-	.	-	-	.	.	.	.	.	.
Cc1nc(N2CCN(C(=O)C3CC3)CC2)c2c3c(sc2n1)CC(C)CC3 (stereo not given)	-	-	.	.	.	-	.	.	.	.	.	.
COCCCN1C(=O)c2[nH]nc(-c3ccccc3O)c2C1c1ccc(Cl)cc1 (stereo not given)	-	-	-	-	-	-	.	.	.	.	.	.
SMILES	hcDAF-12 act	hgDAF12 agonist	DAX1 inh-1	DAX1 inh-2	FXN GAA850 act	ssDAF12 agonist	DAX1 inh confirm	SF1 mutant ctr	LXRb hcDAF ctr	hcDAF12 ag	hgDAF12 conf	LXR ag 2
COc1ccc(-c2cc3ncc(-c4ccccc4)c(N)n3n2)cc1	-	24.6	6.5	-	-	-	14.8	7.0	.	.	15.7	-
O=[N+]([O-])c1cccc(COc2ccc(CN3CCCC3)cc2)c1	-	24	4.5	-	-	-	11	6.8	.	.	15	-
Cc1ccc(CSc2nnc(-c3cccs3)o2)cc1C	-	-	-	.	.	-	.	.	.	.	.	.
Nc1ccc2c(c1)C(=O)c1ccccc1C2=O	7.3	17	10	-	-	-	7.2	5.0	-	-	18	-
COc1ccc(CN(CCN2CCOCC2)C(=O)c2cccc(F)c2)cc1OC	-	-	-	.	.	-	.	.	.	.	.	.
O=[N+]([O-])c1cccc(COc2ccc(CN3CCOCC3)cc2)c1	7.8	20	7.2	-	-	1.4	9.8	5.5	-	6.6	16	-
Cn1c(-c2ccccc2)c(/C=N/NC(=O)c2ccc(O)cc2)c2ccccc21	-	14.3	4.5	8.7	-	-	12.0	7.6	.	.	21.9	-
C[C@H]1[C@@H](NC(=O)/C=C/c2ccccc2)CC[C@@]23CCCN2C(=O)CCC[C@@H]13	-	-	.	.	.	-	.	.	.	.	.	.
COc1ccc2c(c1)CCCN2C(=O)C1CCCN(S(=O)(=O)c2cc(OC)ccc2OC)C1 (stereo not given)	-	-	-	.	.	-	.	.	.	.	.	.
OC(c1ccccc1)c1nc(-c2cc3ccccc3o2)cs1 (stereo not given)	-	16.5	6.9	.	-	-	11.2	6.4	.	.	15.3	-
O=C1C=C(N2CCCCC2)C2(CCCCC2)O1	-	-	-	-	-	-	.	.	.	.	.	.
CCc1ccc(NC(=O)c2cnn(-c3ccccc3)c2C)cc1	-	14.8	6.1	-	-	1.1	11.1	6.0	.	.	18.9	-
COc1ccc(/C=N/N=C(\N)c2nonc2N)cc1	12	16	8.7	-	-	-	14	5.9	-	6.6	16	-
